KCNQ2 pot: KCNQ2 (rat) channel potentiation | actives 0.54% (n = 310,000) | CHO-K1 KCNQ2, FluxOR thallium flux fluorescence; hits give high values | B-score at 10 µM | AID 2239;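 active = fluorescence ratio B-score at least 3 SD of library B-scores, with initial fluorescence B-score within 3 of them, cut at about 5.3 in these data; same plate scores as AID 2156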;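 note: B-score of peak minus minimum over baseline fluorescence ratio after K+ and Tl+ stimulus; positive B-score means potentiation of KCNQ2 with more thallium influx and brighter signal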
Target sequence (O88943 whole entry, looked up): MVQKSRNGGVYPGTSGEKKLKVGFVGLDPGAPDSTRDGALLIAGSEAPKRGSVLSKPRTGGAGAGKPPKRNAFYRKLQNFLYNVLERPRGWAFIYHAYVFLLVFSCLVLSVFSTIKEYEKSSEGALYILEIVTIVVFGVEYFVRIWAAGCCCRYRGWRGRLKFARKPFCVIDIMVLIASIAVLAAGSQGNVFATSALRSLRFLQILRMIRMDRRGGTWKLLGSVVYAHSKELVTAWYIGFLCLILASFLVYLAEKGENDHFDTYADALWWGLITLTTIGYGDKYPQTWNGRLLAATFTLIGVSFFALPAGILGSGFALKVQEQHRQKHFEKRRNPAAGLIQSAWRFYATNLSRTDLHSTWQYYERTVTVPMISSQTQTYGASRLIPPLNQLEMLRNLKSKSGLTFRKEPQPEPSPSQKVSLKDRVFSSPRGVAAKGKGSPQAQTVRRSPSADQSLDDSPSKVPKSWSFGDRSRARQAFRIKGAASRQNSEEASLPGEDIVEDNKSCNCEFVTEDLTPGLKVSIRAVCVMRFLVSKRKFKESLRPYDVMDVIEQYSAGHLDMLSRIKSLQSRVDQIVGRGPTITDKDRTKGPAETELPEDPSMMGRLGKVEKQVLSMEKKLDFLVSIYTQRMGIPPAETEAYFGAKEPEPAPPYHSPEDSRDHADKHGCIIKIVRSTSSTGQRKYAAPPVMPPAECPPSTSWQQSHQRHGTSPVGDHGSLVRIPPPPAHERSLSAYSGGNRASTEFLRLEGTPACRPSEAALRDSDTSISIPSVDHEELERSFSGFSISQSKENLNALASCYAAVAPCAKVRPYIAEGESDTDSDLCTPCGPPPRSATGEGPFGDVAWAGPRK
KCNQ2 inh: blocks the rat KCNQ2 potassium channel; CHO-K1 KCNQ2, FluxOR thallium flux, 20 min; hits give low values; AID 2156; B-score at 10 µM; actives 1.1% (n = 310,000);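 active = fluorescence ratio B-score at most minus 3 library SDs, with starting brightness B-score within 2 library SDs, cut at about -5.5 in these data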
The depositor's hits bear a star. The list is not random: actives were taken first. Their share in the collection is about 1.6%.

`C=CC1CN2CCC1CC2c1[nH]c2ccccc2c1CCO` (stereo not drawn) gave KCNQ2 pot 0.09 and KCNQ2 inh inactive.
For CC(C)(C#CC(=O)O)OOC(c1ccccc1)(c1ccccc1)c1ccccc1 the results were KCNQ2 pot -11 and KCNQ2 inh -11*.
Cc1cc(OCCN2CC2)c2ccccc2n1 was read as KCNQ2 inh inactive.
Screening CCN1C[C@@]2(COC)C3[C@@H](OC)[C@H]4[C@@H]1[C@@]3(C1C[C@@]3(O)[C@H](OC(=O)c5ccccc5)C1[C@]4(OC(C)=O)[C@@H](O)[C@H]3OC)[C@@H](OC)C[C@H]2O (stereo partly drawn) returned KCNQ2 pot 0.68 and KCNQ2 inh inactive.
CCC(C(=O)N1CCC2(CC1)OCCO2)n1c2ccccc2c2nc(=O)cc(C)n21 (stereo not drawn) was read as KCNQ2 pot 0.3 and KCNQ2 inh inactive.
For CSc1ncc(CN2CCCC(C(=O)c3cccc(Cl)c3)C2)cn1 (stereo not drawn) the results were KCNQ2 pot 1 and KCNQ2 inh inactive.
Screening O=[N+]([O-])c1cc(Cl)c(O)c(-[n+]2c(-c3ccccc3)cc(-c3ccccc3)cc2-c2ccccc2)c1 returned KCNQ2 inh inactive.
`CN(C)CCN(C(=O)COc1ccc(Cl)cc1)c1nc2cc3c(cc2s1)OCO3` gave KCNQ2 inh inactive.
`CN(N)N=Nc1nc2c([nH]1)c(=O)n(C)c(=O)n2C` gave KCNQ2 pot 1.6 and KCNQ2 inh inactive.
For CN(C)C(=O)Oc1ccc2c(c1)O/C(=C\c1cccc([N+](=O)[O-])c1)C2=O the results were KCNQ2 pot 0.61 and KCNQ2 inh inactive.
Cc1ccc(N2C(=O)NC(=O)C3(Cc4ccccc4N4CCN(c5ccccc5)CC43)C2=O)cc1 (stereo not drawn) was read as KCNQ2 pot -7.1 and KCNQ2 inh -7.1*.
Screening CN1C(C(=O)N2CCC3(CC2)OCCO3)=CC(c2ccc(F)cc2)=NS1(=O)=O returned KCNQ2 pot 1.6 and KCNQ2 inh inactive.
C/C1=C\[C@@H](C)C/C=C/[C@H]2[C@@H]3O[C@]3(C)[C@@H](C)[C@H]3[C@H](Cc4c[nH]c5ccccc45)NC(=O)[C@]32C(=O)/C=C/C(=O)[C@@H]1O was read as KCNQ2 pot 8.3* and KCNQ2 inh inactive.
CC(C)n1c(=O)c(C=Nc2cccc([N+](=O)[O-])c2)c(O)n(CCc2ccccc2)c1=O was read as KCNQ2 pot -6.7 and KCNQ2 inh -6.7*.
`COC(=O)C(=O)N1CC2(C)CNCC(C)(C1)C2=O` gave KCNQ2 pot 0.21 and KCNQ2 inh inactive.
For CN1Cc2c(c(C#N)c(N)n(C)c2=S)CC1(C)C the results were KCNQ2 pot 0.01 and KCNQ2 inh inactive.
Screening Fc1c(F)c(F)c(N2CCNCC2)c(F)c1F returned KCNQ2 inh inactive.
O=C(COc1ccc(Br)cc1)N1CCN(Cc2ccc3c(c2)OCO3)CC1 was read as KCNQ2 inh inactive.
For COc1ccc(C2SCC(=O)Nc3c2c(C)nn3-c2ccccc2)cc1 (stereo not drawn) the results were KCNQ2 pot 0.6 and KCNQ2 inh inactive.
COC(=O)C1=C(c2cc3ccccc3s2)C[C@@H]2CC[C@H]1N2C(=O)NCCNC(C)=O was read as KCNQ2 inh inactive.
Screening CCOC(C[n+]1c(-c2ccccc2)cc(C)cc1-c1ccccc1)OCC returned KCNQ2 pot 0.69 and KCNQ2 inh inactive.
`CN1CCC(N(C)c2nc(-c3ccc([N+](=O)[O-])cc3)nc3ccccc23)CC1` gave KCNQ2 pot -6 and KCNQ2 inh -6*.
Screening CN(CC(=O)Nc1ccccc1-c1ccccc1)C1CCCCC1 returned KCNQ2 pot -6.4 and KCNQ2 inh -6.4*.
Screening O=C1C(=O)c2cccc3cccc1c23 returned KCNQ2 inh inactive.
`Cc1ccc(C)c(NP(=O)(Oc2ccccc2)Oc2ccccc2)c1` gave KCNQ2 pot 0.73 and KCNQ2 inh inactive.
For Cc1ccc(S(=O)(=O)N(C)C/N=C(\N)N[N+](=O)[O-])cc1 the results were KCNQ2 pot 0.1 and KCNQ2 inh inactive.
`CC[n+]1c(/C=C/C=C/c2ccc(N(C)C)cc2)sc2ccccc21` gave KCNQ2 pot -7.9 and KCNQ2 inh -7.9*.
CC/C=C/CC(=O)N[C@@H](c1ccccc1)[C@@H](O)C(=O)O[C@H]1C[C@@]2(O)[C@@H](OC(=O)c3ccccc3)C3[C@](C)(C(=O)[C@H](OC(C)=O)C(=C1C)C2(C)C)[C@@H](O)C[C@H]1OC[C@@]31OC(C)=O (stereo partly drawn) was read as KCNQ2 pot -5.6 and KCNQ2 inh -5.6*.
For O=[N+]([O-])c1ccc(C2C3C(c4ccccc4)=NC4(CCCC4)N32)cc1 (stereo not drawn) the results were KCNQ2 inh inactive.
For O=C1NC(=O)[C@]2(Cc3ccccc3N3CCN(c4ccccc4)CC32)C(=O)N1c1ccccc1 (stereo partly drawn) the results were KCNQ2 pot -6.1 and KCNQ2 inh -6.1*.
For CCOc1cccc(C2NCc3ccccc3-n3cccc32)c1O (stereo not drawn) the results were KCNQ2 pot -6.8 and KCNQ2 inh -6.8*.
For O=C1/C(=C\c2ccccc2)C2OCC=C3CN4CCC56c7ccccc7N1C5C2C3CC46 (stereo not drawn) the results were KCNQ2 inh inactive.
`c1ccc(CNCCc2c[nH]c3ccccc23)cc1` gave KCNQ2 inh inactive.
For COc1cc(C)c(-c2nc(CN3C[C@@H]4C[C@@H](C3)c3cccc(=O)n3C4)c(C)o2)cc1C the results were KCNQ2 pot -5.8 and KCNQ2 inh -5.8*.
Screening C/C(=N\N1CCCCCC1)c1c(O)n(-c2ccccc2C)c(=O)[nH]c1=O returned KCNQ2 inh inactive.
For CCN(CC)P(=O)(/C=C(\Cl)c1ccccc1)/C=C(\Cl)c1ccccc1 the results were KCNQ2 pot -5.9 and KCNQ2 inh -5.9*.
Cc1ccsc1C(=O)C1CCCN(Cc2cnc(N3CCCC3)s2)C1 (stereo not drawn) was read as KCNQ2 inh inactive.
`Fc1ccc(C2=CCN(C(c3ccc(Cl)cc3)c3nnnn3Cc3ccccc3)CC2)cc1` (stereo not drawn) gave KCNQ2 inh inactive.
Screening CN1C(=O)NC(=O)[C@]2(Cc3ccccc3N3CCN(c4ccccc4)CC32)C1=O (stereo partly drawn) returned KCNQ2 inh inactive.
O=C(c1ccc(Cl)cc1)C1CCCN(Cc2ccc3ncccc3c2)C1 (stereo not drawn) was read as KCNQ2 inh inactive.
`c1ccc(-c2ccc(-c3n(-c4ccccn4)c4ccccc4[n+]3-c3ccccn3)cc2)cc1` gave KCNQ2 pot -7.7 and KCNQ2 inh -7.7*.
O=[N+]([O-])NC1=NCN(Cc2ccco2)CN1Cc1ccco1 was read as KCNQ2 inh inactive.
For C=C(C=O)CC1CC(O)[C@]2(C)OC3CC4OC5C[C@]6(C)O[C@]7(C)CCC8OC9C[C@]%10(C)OC%11C(C)=CC(=O)OC%11CC%10OC9C[C@@H](C)C8OC7CC6O[C@]5(C)CC5OC5C4OC3CC2O1 (stereo partly drawn) the results were KCNQ2 pot -5.6 and KCNQ2 inh -5.6*.
For CCN(CC)C(=O)c1ccc(NC(=O)CNC(C)c2cccc3ccccc23)cc1 (stereo not drawn) the results were KCNQ2 inh inactive.

Source: PubChem
